Screening data deposited in PubChem by Broad Institute.
IDE exosite FP – displaces the probe from the exo-site of human IDE | P14735 | purified IDE, FL-6b probe fluorescence polarization; stronger effect = lower value | z-score at 20 µM | 17,000 compounds, 6.3% hits | AID 1259349;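 active = z-score of -3 or lower, meaning strong loss of probe binding signal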;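 also: His-tagged human IDE residues 42-1019 made in E. coli with 30 nM FL-6b probe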
Hits are given with their value; n = inactive; ! = a repeat was not active. Many of the other results were omitted from the sample, so hits are more common in it than they were.

SMILES	IDE exosite FP
COc1ccc2c3c(n(C)c2c1)[C@@H](CO)N(CC1CC1)CC31CCN(S(=O)(=O)c2cccs2)CC1	n
O=C(c1cccnc1)N1CC(=O)N2[C@H](C1)[C@H](c1ccc(C#CCC3CCCC3)cc1)[C@@H]2CO	n
C[C@@H]1CN([C@@H](C)CO)C(=O)c2ccccc2-c2ccccc2CO[C@H]1CN(C)C(=O)NC1CCCCC1	n
CCCC#Cc1ccc([C@H]2[C@@H](CO)N3C(=O)CN(C(=O)NCCC)C[C@@H]23)cc1	n
COC(=O)c1ccc(CN2CC(=O)N3[C@@H](CO)[C@H](c4ccc(-c5cccnc5)cc4)[C@@H]3C2)cc1	n
COc1cccc(-c2ccc([C@@H]3[C@H](CO)N4C(=O)CN(C(=O)c5ccncc5)C[C@@H]34)cc2)c1	n
COc1ccc(-c2ccc([C@H]3[C@@H](C#N)N(C(=O)C4CC4)[C@@H]3CO)cc2)cc1	n
O=C(CC1CC1)N1CC(=O)N2[C@@H](CO)[C@H](c3ccc(C#Cc4cccc(F)c4)cc3)[C@@H]2C1	n
COc1cccc(S(=O)(=O)N2CCCCN3[C@H](CO)[C@@H](c4ccc(C#CC5CC5)cc4)[C@H]3C2)c1	n
O=C(Nc1ccccc1F)N1CC(=O)N2[C@H](CO)[C@H](c3ccc(C#Cc4ccccc4)cc3)[C@H]2C1	n
COc1cccc(-c2ccc([C@H]3[C@H]4CN(C(=O)c5ccncc5)CC(=O)N4[C@H]3CO)cc2)c1	n
O=C(C1CCC1)N1CC(=O)N2[C@H](CO)[C@H](c3ccc(-c4ccccc4F)cc3)[C@@H]2C1	-3.2
CO[C@H]1CN(C)C(=O)c2ccc(NC(=O)Nc3ccccc3)cc2OC[C@H](C)N(C(=O)CC2CC2)C[C@H]1C	n
CN(C)CC#Cc1ccc([C@@H]2[C@@H](CO)N3C(=O)CN(C(=O)CN(C)C)C[C@H]23)cc1	n
CC(=O)N1[C@H](C(=O)NCc2ccccc2Cl)[C@@H](CO)[C@@H]2Cn3c(ccc(-c4cncnc4)c3=O)[C@@H]21	n
O=C(C1CCC1)N1CC(=O)N2[C@H](CO)[C@@H](c3ccc(C#Cc4cccc(F)c4)cc3)[C@@H]2C1	-4.44
Cc1ccc(OC(=O)N(C)C[C@@H]2OCc3ccccc3-c3ccccc3C(=O)N([C@@H](C)CO)C[C@H]2C)cc1	n
N#C[C@@H]1[C@H](c2ccc(-c3ccccc3F)cc2)[C@H](CO)N1C(=O)C1CCC1	n
CCCC#Cc1ccc([C@@H]2[C@H](CO)N3C(=O)CN(C(=O)NC4CCCC4)C[C@@H]23)cc1	n
O=C(CC1CC1)N1CC(=O)N2[C@H](CO)[C@@H](c3ccc(C#Cc4cccc(F)c4)cc3)[C@H]2C1	n
COc1ccccc1-c1ccc([C@H]2[C@@H](C#N)N(C(=O)C3CC3)[C@H]2CO)cc1	-5.35
O=C(C1CCC1)N1CC(=O)N2[C@H](C1)[C@@H](c1ccc(Br)cc1)[C@@H]2CO	n
CC(C)C#Cc1ccc([C@H]2[C@@H](CO)N3C(=O)CN(C(=O)Cc4cccnc4)C[C@@H]23)cc1	n
CCCC#Cc1ccc([C@H]2[C@@H](CO)N3C(=O)CN(C(=O)c4ccccc4)C[C@@H]23)cc1	n
N#C[C@H]1[C@@H](c2ccccc2-c2ccccc2F)[C@H](CO)N1C(=O)C1CCC1	n
SMILES	IDE exosite FP
CN1C(=O)c2cc(NC(=O)c3ccc(F)c(F)c3)ccc2OC[C@H]2O[C@H](CC(=O)N3CCCCC3)CC[C@H]21	n
O=C(C[C@H]1CC[C@H]2[C@@H](COC[C@H](O)CN2C(=O)c2ccccc2F)O1)NCc1ccc(Cl)c(Cl)c1	n
Cc1ccc(-c2ccc([C@H]3[C@@H](CO)N4C(=O)CN(C(=O)c5ccncc5)C[C@H]34)cc2)cc1	n
CC(C)NC(=O)N1CCCCN2[C@H](C1)[C@H](c1ccc(C#CC3CC3)cc1)[C@@H]2CO	n
CCc1cnc(N2[C@H](C#N)[C@@H](c3ccc(-c4cccc(F)c4)cc3)[C@H]2CO)s1	n
O=C(Cc1ccccn1)N1CC2(C1)[C@H](c1ccccc1)[C@H](CO)N2C(=O)c1ccncc1	-4.5
CC(C)NC(=O)N1CCCCN2[C@H](CO)[C@@H](c3ccc(C#Cc4ccccc4)cc3)[C@@H]2C1	-7.45
Cc1cccc(-c2ccc(C3[C@@H]4CN(C(=O)C5CCOCC5)C[C@H]3N4)cc2)c1 (stereo not given in full)	-5.14
CCCNC(=O)N1C[C@@H]2N[C@H](C1)C2c1ccc(-c2ccc(OC)cc2)cc1 (stereo not given in full)	n
O=C(CC1CC1)N1CC(=O)N2[C@H](CO)[C@H](c3ccc(-c4cccnc4)cc3)[C@@H]2C1	n
O=C(c1ccccn1)N1C[C@@H]2N[C@H](C1)C2c1ccc(-c2ccccc2F)cc1 (stereo not given in full)	-5.8!
CO[C@H]1CN(C)C(=O)c2cc(NS(C)(=O)=O)ccc2OC[C@@H](C)N(C(=O)C2CCOCC2)C[C@H]1C	n
O=C(CC1CC1)N1CC(=O)N2[C@H](CO)[C@H](c3ccc(C#Cc4cccc(F)c4)cc3)[C@@H]2C1	-3.21
O=C(c1ccc2c(c1)OCO2)N1CC(=O)N2[C@@H](CO)[C@H](c3ccc(C#CCC4CCCC4)cc3)[C@@H]2C1	n
O=S(=O)(c1ccc(Cl)cc1)N1[C@@H]2CNC[C@H]1C2c1ccc(-c2cccnc2)cc1 (stereo not given in full)	n
COc1cccc(-c2ccc([C@H]3[C@H](CO)N4C(=O)CN(C(=O)c5ccncc5)C[C@@H]34)cc2)c1	-4.63
C/C=C/c1ccc([C@H]2[C@@H](CO)N3CCCCN(C)C[C@H]23)cc1	n
Cc1ccccc1-c1ccc([C@H]2[C@@H](CO)N3CCCCN(C(=O)CN4CCOCC4)C[C@@H]23)cc1	n
CCC(=O)N1CCCCN2[C@@H](CO)[C@@H](c3ccc(/C=C/c4ccccc4)cc3)[C@@H]2C1	n
COc1ccccc1-c1ccc(C2[C@H]3CNC[C@@H]2N3C(=O)Nc2ccccc2F)cc1 (stereo not given in full)	-11
CS(=O)(=O)N1CC(=O)N2[C@H](CO)[C@@H](c3ccc(C#Cc4cccc(F)c4)cc3)[C@H]2C1	n
C/C=C/c1ccc([C@H]2[C@@H](CNC(=O)c3ccccn3)N(C(=O)CC)[C@H]2CO)cc1	n
CN(C)CC#Cc1ccc([C@H]2[C@H](CO)N3C(=O)CN(C(=O)c4ccccc4)C[C@@H]23)cc1	n
COc1cccc(-c2ccc([C@@H]3[C@H](CO)N4C(=O)CN(C(=O)c5cccnc5)C[C@@H]34)cc2)c1	n
O=S(=O)(c1ccccc1F)N1CCCCN2[C@H](CO)[C@H](c3ccc(-c4ccccc4)cc3)[C@H]2C1	n
SMILES	IDE exosite FP
O=C(CC1CC1)N1CC(=O)N2[C@H](CO)[C@H](c3ccc(-c4cccnc4)cc3)[C@H]2C1	n
O=C(C1CC1)N1CC(=O)N2[C@H](CO)[C@H](c3ccc(C#CC4CCCC4)cc3)[C@H]2C1	n
CCS(=O)(=O)N1CCCCN2[C@@H](CO)[C@@H](c3ccc(-c4ccccc4F)cc3)[C@@H]2C1	-6.5
Cc1ccc(-c2ccc([C@H]3[C@H]4CN(C(=O)NC(C)C)CC(=O)N4[C@H]3CO)cc2)cc1	n
COc1ccccc1NC(=O)N1CC(=O)N2[C@H](C1)[C@H](c1ccc(-c3cccc(C)c3)cc1)[C@@H]2CO	n
C[C@@H]1COCn2nncc2CC[C@H](Cc2cccc(Cl)c2)C(=O)N1	n
COc1ccc(NC(=O)N2C[C@H](O)COC[C@H]3O[C@H](CC(=O)N4CCCCC4)CC[C@@H]32)cc1	n
